Assay outcomes: PubChem, National Center for Advancing Translational Sciences (NCATS)
Hits are enriched below; roughly 6.5% of the tested compounds scored in any of these assays.
VACV mCherry inh – vaccinia inhibition (mCherry reporter); 0.63% of 310,000 active; Potency, µM (top dose mostly 36.5 µM), for the others: top-dose activity change, negative = inhibition, hits mostly inhibitors; Vaccinia virus mCherry reporter infection, fluorescence; calls by dose curve; tested in A549 cells; note: potency is the fitted concentration of half-maximal effect; nearly all actives have a fitted effect of over 35% in size
VACV Venus inh – vaccinia inhibition (Venus reporter); Vaccinia virus Venus reporter expression, fluorescence; Potency, µM (series often up to 36.5 µM), for inactives: at the highest dose activity change, negative = inhibition, actives largely listed as inhibitors; 0.46% of 330,000 active; AID 720580; calls by dose curve; tested in A549 cells; note: potency is the fitted concentration of half-maximal effect; nearly all actives have a fitted effect of over 30% in size
MARV entry inh – Marburg virus entry inhibition | Marburg virus pseudotyped entry inhibition, cell reporter | Potency, µM (series often up to 37.8 µM), without a hit: at the highest dose activity change, negative = inhibition, hits mostly inhibitors | 1.8% of 300,000 active | AID 540276; calls by dose curve; tested in HEK293 cells; note: potency is the fitted concentration of half-maximal effect
FMDV inh – foot and mouth disease virus antiviral activity; FMDV antiviral cell-based qHTS; Potency, µM (titrated, usually from 57.9 µM), for the others: at the highest dose activity change, negative = inhibition, actives largely listed as inhibitors; 1.2% of 410,000 active; calls by dose curve; tested in HEK293T cells; note: read-out not given here; potency is the fitted concentration of half-maximal effect; nearly all actives have a fitted effect of over 45% in size
Lassa entry inh – blocks Lassa virus binding to or entry into cells | Lassa virus pseudotype entry inhibition, cell reporter | Potency, µM (top dose mostly 37.9 µM), for inactives: at the highest dose activity change, negative = inhibition, hits mostly inhibitors | 1.2% of 300,000 active | AID 540256; calls by dose curve; tested in HEK293 cells; note: potency is the fitted concentration of half-maximal effect; nearly all actives have a fitted effect of over 50% in size
HCMV inh – human cytomegalovirus inhibition. HFF cells, HCMV-luciferase reporter, 72 h; active compounds read low. activity change, negative = inhibition, % at 57.5 µM. 4.5% of 410,000 active. AID 1259415; in the data active = activity change below about -60%; inconclusive = no clear call, values can overlap the other calls; inactive = above about -39%
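Cell-based, HFFs, 1000 cells/well, 16 h 37C; cpds in DMSO + HCMV-luc, MOI 1 PFU/cell; 72 h 37C; OneGlo luminescence after 5 min RT; norm. to buffer vs Salinomycin 10uM.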
* marks the source's active call; other numbers are inactive results; i = inactive; u = inconclusive; x = no result given; [ ] = dose if it differs, or a comment. % is set by controls: 0 for no effect and ±100 for the full control effect.

SMILES	VACV mCherry inh	VACV Venus inh	MARV entry inh	FMDV inh	Lassa entry inh	HCMV inh
Cc1ccc2[nH]c(=O)c3cc(C(=O)NCc4cccc(Cl)c4)sc3c2c1	-4%	-27%	1%[46.1 µM]	-22%	x	-17
CCCCC(=O)Oc1ccc2oc(-c3ccc(OC)cc3)cc(=O)c2c1	u	-16%	u	19%	-13%[46.1 µM]	108
O=C1C=CC(O)(c2cc(=O)c3c(O)cc(O)cc3o2)C=C1	11µM*	u	u	18µM*	u	-96*
CCOC(=O)c1ccc(NC(=S)NNC(C)(C)C)cc1	x	x	1%	87%	x	-74*
COc1ccc(NC(=O)c2ccccc2)cc1NS(=O)(=O)c1ccc(F)cc1	-17%	-5%	-7%	1%	-3%	-21
COc1cccc(C2=C(C(C)=O)Sc3nnc(C4CCCCC4)n3N2C(C)=O)c1	u	u	x	0%	u	-73*
COc1cccc(NC(=O)Cn2c3ccc(F)cc3c3nc4n(c(=O)c32)CCCS4)c1	-5%	-7%	u	-7%	u	-61*
COc1ccc([C@]23Cc4cc(OC)c(OC)cc4[C@H](O2)C2=C(CC(C)(C)CC2=O)O3)cc1	x	x	20%[14.2 µM]	x	x	x
CCC(=O)OCCNc1cc(Sc2nc3ccccc3s2)c2nonc2c1[N+](=O)[O-]	x	x	u	25µM*	u	69
O=c1c(=O)n(-c2ccccc2)ccn1Cc1c(F)cccc1Cl	-3%	-9%	x	32%	-8%[46.1 µM]	u
CC1CN(C(=O)N2CCC(C(=O)NCc3ccco3)CC2)c2ccccc2O1 (centres undefined)	-4%	2%	x	-2%	-29%[46.1 µM]	1
Cc1ccc(C(C)C)c(OCc2ccc(C(=O)N/N=C/c3cccc(O)c3O)cc2)c1	10µM*	u	7.3µM*	u	12µM*	x
Cc1ccc(S(=O)(=O)N2C[C@H]3C(=O)C[C@@H](c4ccccc4)N(S(C)(=O)=O)[C@H]3C[C@H]2c2ccccc2)cc1	13%	-5%	x	-1%	x	-95*
Cn1c(=O)oc2cc(S(=O)(=O)Nc3cccc4c3CCCC4)ccc21	-23%	-6%	0%	9%	-4%	-91*
CCN(CC(=O)Nc1cc(OC)ccc1OC)Cc1nc2ccccc2c(=O)[nH]1	-14%	0%	-16%	-10%	6%	49
c1ccc2c(NCC3CCCO3)nc(N3CCCCC3)nc2c1 (centres undefined)	x	x	x	-24%	x	u
O=C(c1cc([N+](=O)[O-])ccc1N1CCCCC1)N1CCc2ccccc21	-15%	-23%	4.5µM*	-5%	u	u
O=C(CCl)N1N=C(c2cccs2)CC1c1ccco1 (centres undefined)	u	-21%	u	16µM*	u	-97*
C=C(C)C(=O)C=CCCCC=CC(=O)OCC	x	x	7%[14.2 µM]	x	x	x
CCCCCc1c(-c2ccccc2)ncn1CCc1ccccc1OC	-6%	3%	x	-7%	x	u
COc1ccc(O)c(C=Nc2cc(NC(C)=O)c(Cl)cc2Cl)c1	i	-10%	-24%	10%	u	-102*
O=S(=O)(O)Sc1ccccc1	-17%	-8%	x	-12%	x	-87*
Clc1ccc2c(NNc3ccccc3Cl)ccnc2c1	x	x	-21%	-3%	3%	9
COc1ccc(OCCCn2c(CCNC(=O)C3CCCCC3)nc3ccccc32)cc1	-30%	-25%	x	x	x	x
COc1ccc2c(c1)c(CC(=O)Nc1cccc(F)c1C)c(C)n2C(=O)c1ccc(Cl)cc1	-12%	1%	-18%[46.1 µM]	-3%	u	-13
SMILES	VACV mCherry inh	VACV Venus inh	MARV entry inh	FMDV inh	Lassa entry inh	HCMV inh
CC(C)(C)C(=O)N(Cc1ccc(Cl)cc1)c1cnccn1	-17%	-25%	x	u	x	-64*
O=[N+]([O-])c1cc2c(cc1/C=N/n1c(-c3ccccc3)n[nH]c1=S)OCO2	0%	-4%	-2%	-7%	-5%	-100*
O=C(c1ccc2c(c1)OCCO2)N1CCN(c2ccc(C(F)(F)F)cn2)CC1	-4%	-21%	x	u	x	-60*
O=C(Nc1c(C(=O)c2ccccc2)oc2ccccc12)c1cc(-c2ccccc2O)n[nH]1	u	u	u	-27%	-7%	2
O=C1Nc2ccc([N+](=O)[O-])cc2C1(O)N1CCCCC1 (centres undefined)	-13%	-1%	30%	56%	-2%	20
c1ccc(OCc2noc(CN3CCC(C4CCCCC4)C3)n2)cc1 (centres undefined)	x	x	x	-15%	x	-61*
COc1ccc(CCNC(=O)CSc2ccccc2)cc1OC	-1%	-11%	-4%	-9%	-8%	-30
Cc1ccc(S(=O)(=O)N(C)c2c(C)ccc(S(=O)(=O)N3CCN(C)CC3)c2C)cc1	-13%	-26%	12%	1%	-1%	-3
Cc1ccc(-c2nnc(Nc3ccccc3)c3ccccc23)cc1S(=O)(=O)N1CCOCC1	u	-20%	x	u	-14%[46.1 µM]	-1
O=C(CN(c1ccccc1Cl)S(=O)(=O)c1ccccc1)N/N=C/c1ccccc1C(=O)O	-6%	-15%	1%[46.1 µM]	7%	0%	-63*
O=C(N/N=C/c1ccc[nH]1)c1ccccc1OCc1ccc(F)cc1	-17%	10%	11%[46.1 µM]	-22%	27%[46.1 µM]	u
Cc1ccc(NC(=O)CSCC(=O)NCCc2ccccc2)cc1	-14%	-15%	1%	27%	-1%	1
O=C(CC(=O)Nc1ccccc1[N+](=O)[O-])Nc1ccccc1[N+](=O)[O-]	-16%	-19%	u	-14%	-37%[46.1 µM]	-65*
Cc1cnc(-n2ncc(C(=O)NCCc3cccnc3)c2C)nc1-c1cccs1	u	-19%	x	-5%	x	x
Cc1cccn2c(CNCC3(c4ccccc4)CCCC3)c(C(=O)N3CCOCC3)nc12	-28%	-19%	8.9µM*	-24%	u	-101*
COC(=O)C1=C(C(=O)OC)[C@@H]2Nc3ccccc3[C@@]23C[C@@H](C(=O)OC)N(C(=O)NC2CCCC2)C3=N1	x	x	-4%[14.2 µM]	x	x	x
O=c1oc2ccc(F)cc2cc1-c1nc(-c2cccs2)no1	-8%	-1%	x	46%	u	-19
Cc1ccccc1-c1nc2scc(CCNC(=O)c3ccco3)n2n1	14%	20%	x	0%	2%[46.1 µM]	11
CSc1ccccc1C(=O)Nc1ccc(S(=O)(=O)NC2=NCCCCC2)cc1	x	x	x	11%	x	0
COc1ccc(NC(=O)COC(=O)Cn2cnc3ccccc32)cc1	-18%	-2%	1%	-2%	3%	-4
COc1ccc(N2CCN(CCCNC(=O)CCC(=O)N3CCOc4ccc(Cl)cc43)CC2)cc1	u	-17%	u	-26%	-24%[46.1 µM]	-20
CC1=CC(=O)C=C(C)C1=NOS(=O)(=O)c1ccccc1	-26%	-21%	u	14µM*	10µM*	-97*
